Most compounds without a hit are left out; they make up all but 2.4% or so of the library.
POLB inh: DNA polymerase beta (human) inhibition. P06746. Pol beta primer extension/strand displacement, fluorescence kinetic. Potency, µM (highest dose often 114 µM), usual class: inhibitors. 1.3% of 340,000 active. AID 485314
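Values derive from four-parameter Hill fits of normalized kinetic data: reads at 0 and 10 min following addition of 50 nM substrate to 10 nM Pol beta preincubated 15 min with compound.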
FEN1 inhibitor: inhibitors of human flap endonuclease 1; P39748; Recombinant FEN1 flap cleavage, fluorescence, 15 min; Potency, µM (series often up to 114 µM), hits mostly inhibitors; 0.35% of 390,000 active; note: nearly all actives have a fitted effect of over 65% in size
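Read-out was taken twice, immediately and after 15 min, following addition of 50 nM substrate to 10 nM FEN1 that had sat with test compound for 15 min at room temperature. Curves came from a four-parameter Hill model.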
WRN inhibitor: WRN helicase (human) inhibition; Potency, µM (series often up to 114 µM), actives largely listed as inhibitors; 0.46% of 360,000 active; AID 651768; Q14191; WRN helicase unwinding, fluorescent forked duplex, kinetic; note: nearly all actives have a fitted effect of over 55% in size
Target sequence (Q14191 whole entry, looked up): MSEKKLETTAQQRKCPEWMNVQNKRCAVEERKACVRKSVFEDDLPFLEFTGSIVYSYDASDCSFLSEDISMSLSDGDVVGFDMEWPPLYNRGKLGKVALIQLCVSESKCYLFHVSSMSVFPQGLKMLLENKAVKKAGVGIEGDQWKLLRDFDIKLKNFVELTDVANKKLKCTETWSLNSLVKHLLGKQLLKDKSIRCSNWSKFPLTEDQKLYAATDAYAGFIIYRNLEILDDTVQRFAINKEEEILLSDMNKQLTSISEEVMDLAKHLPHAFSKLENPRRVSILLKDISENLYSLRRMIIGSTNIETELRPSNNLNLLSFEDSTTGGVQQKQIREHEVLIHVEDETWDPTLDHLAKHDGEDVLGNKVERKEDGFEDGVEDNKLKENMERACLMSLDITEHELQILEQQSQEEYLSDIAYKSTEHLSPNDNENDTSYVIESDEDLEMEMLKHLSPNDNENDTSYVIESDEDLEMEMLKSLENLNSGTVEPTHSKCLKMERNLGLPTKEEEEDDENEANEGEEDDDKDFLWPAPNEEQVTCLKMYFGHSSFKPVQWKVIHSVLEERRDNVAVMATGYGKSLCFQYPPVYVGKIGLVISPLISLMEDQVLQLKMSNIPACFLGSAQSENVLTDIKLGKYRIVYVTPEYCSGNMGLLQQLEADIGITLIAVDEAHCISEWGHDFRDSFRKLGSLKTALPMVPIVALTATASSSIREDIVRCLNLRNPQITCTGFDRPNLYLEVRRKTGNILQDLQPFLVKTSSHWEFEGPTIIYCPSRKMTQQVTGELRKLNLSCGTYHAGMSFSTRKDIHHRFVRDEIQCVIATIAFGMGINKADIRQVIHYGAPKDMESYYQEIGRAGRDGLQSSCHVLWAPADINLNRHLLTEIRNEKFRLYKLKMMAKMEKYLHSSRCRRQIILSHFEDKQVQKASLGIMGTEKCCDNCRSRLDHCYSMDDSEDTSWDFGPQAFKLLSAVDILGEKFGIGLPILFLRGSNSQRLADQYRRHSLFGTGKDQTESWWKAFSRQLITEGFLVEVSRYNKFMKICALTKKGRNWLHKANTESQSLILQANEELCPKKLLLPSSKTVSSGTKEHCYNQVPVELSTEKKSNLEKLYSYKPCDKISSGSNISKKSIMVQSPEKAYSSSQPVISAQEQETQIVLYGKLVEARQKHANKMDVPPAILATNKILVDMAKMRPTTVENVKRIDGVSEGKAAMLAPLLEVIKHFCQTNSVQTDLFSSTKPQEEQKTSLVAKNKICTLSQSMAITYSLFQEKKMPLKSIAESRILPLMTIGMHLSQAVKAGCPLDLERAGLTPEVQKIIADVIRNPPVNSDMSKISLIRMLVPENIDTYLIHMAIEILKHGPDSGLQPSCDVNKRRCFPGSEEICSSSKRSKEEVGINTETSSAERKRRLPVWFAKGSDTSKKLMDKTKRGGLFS
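WRN at 20 nM final preincubated with compound 15 min at room temperature; reaction started with 100 nM fluorophore/quencher forked duplex oligonucleotide and 2 mM ATP final. Unwinding followed kinetically by red fluorescence (ex 525, em 598 nm).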
POLI inh: inhibitors of human DNA polymerase iota. 1% of 390,000 active. Pol iota fluorescent replication assay, 10 min. Q9UNA4. AID 588590. Potency, µM (doses to about 115 µM), hits mostly inhibitors
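Pol iota at 10 nM preincubated 15 min with compounds at room temperature; reaction started with fluorescent substrate, 50 nM final. Fluorescence read kinetically at 0 and 10 min; buffer-only wells as negative control.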
POLH inh: inhibitors of human DNA polymerase eta; Q9Y253; recombinant Pol eta, fluorescent DNA replication assay; Potency, µM (doses to about 114 µM), actives largely listed as inhibitors; 1.2% of 390,000 active; AID 588591
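Fluorescent replication assay: 50 nM final substrate added after a 15 min room-temperature compound preincubation with 10 nM enzyme. Signal taken at 0 min and again at 10 min.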
POLK inh: inhibitors of human DNA polymerase kappa; purified Pol kappa, fluorescent DNA synthesis assay, 10 min; Potency, µM (highest dose often 107 µM), hits mostly inhibitors; 0.53% of 400,000 active
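Readout: fluorescence, taken kinetically at 0 and 10 min. Conditions: 10 nM Pol kappa, 15 min RT compound preincubation, 50 nM substrate final. Controls: enzyme-free buffer wells.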
Large screens that a line does not name were inactive; ! = not active in a repeat. Calls come from the whole dose curve; as a rule, active = well fitted curve in the direction sought with a large enough effect; inconclusive = small, poorly fitted or top-dose-only effect, or another doubt; inactive = no such curve, though single readings can be large; an effect the other way counts as inactive or inconclusive.

C/C=C(\C)C(=O)OC1C(C)=C2C(C1OC(=O)CCCCC)C(C)(OC(C)=O)CC(OC(=O)CCC)C1(O)C2OC(=O)C1(C)O (stereo not given)	POLB inh 25µM (no result: FEN1 inhibitor, WRN inhibitor, POLI inh, POLH inh, POLK inh)
COc1cccc2c1C13CC[N+]4(CC5CC5)CO[C@]1(CCC(=O)C3)C4C2	none (no result: POLB inh, FEN1 inhibitor, WRN inhibitor, POLI inh, POLH inh)
O=C(O)CCn1cc(C=C2C(=O)NC(=S)NC2=O)c(-c2cccc(Cl)c2)n1	WRN inhibitor 45µM, POLH inh inconclusive
CCCC(Cn1cncn1)c1ccc(Cl)cc1Cl (stereo not given)	none (no result: POLB inh, FEN1 inhibitor, WRN inhibitor, POLI inh, POLH inh)
CCCCCCCC/C=C\CCCCCCCC(=O)OC[C@@H](COP(O)(O)=S)OC	POLK inh 17µM (no result: POLB inh, FEN1 inhibitor, WRN inhibitor, POLI inh, POLH inh)
COc1ccc(C=C(C(=O)O)c2ccc(OC)cc2)cc1	none (no result: POLB inh)
COc1cc2c(cc1OC)-c1c(OC)c(OC)c(OC)c3ccnc(c13)C2=O	FEN1 inhibitor 10µM, POLI inh inconclusive
CC[C@]1(O)CC(O[C@@H]2CC(N(C)C)C(O)C(C)O2)c2c(cc3c(c2O)C(=O)c2c(O)cccc2C3=O)C1C(=O)OC (stereo not given in full)	POLK inh 6.3µM (no result: POLB inh, FEN1 inhibitor, WRN inhibitor, POLI inh, POLH inh)
COc1ccccc1/C=C1\C(=O)NC(=S)N(c2ccccc2)C1=O	POLI inh inconclusive
COC[C@H]1OC(=O)c2coc3c2[C@@]1(C)C1=C(C3=O)C2CCC(=O)[C@@]2(C)C[C@H]1OC(C)=O (stereo not given in full)	FEN1 inhibitor 13µM!, POLK inh inconclusive (no result: WRN inhibitor)
O=c1[nH]sc2cc(F)ccc12	POLB inh inconclusive, FEN1 inhibitor inconclusive, WRN inhibitor 32µM
CCOC(=O)c1c(-n2c(C)cc(C=C3C(=O)NC(=S)NC3=O)c2C)sc2c1CCCC2	POLB inh 22.4µM, FEN1 inhibitor inconclusive, WRN inhibitor 56.2µM, POLI inh inconclusive, POLH inh 28.2µM, POLK inh inconclusive
CC(c1nccs1)N(C)C(=O)c1cn(Cc2cccc3ccccc23)nn1 (stereo not given)	none
CCN(CC)c1ccc(/C=C2\C(=O)NC(=S)N(C)C2=O)o1	none
CCCCC/C=C\C/C=C\C/C=C\C/C=C\CCCC(=O)O	POLK inh 12.6µM! (no result: POLB inh, FEN1 inhibitor, WRN inhibitor, POLI inh, POLH inh)
O=C1c2ccccc2C(=O)c2ccccc21	none (no result: POLB inh, FEN1 inhibitor, WRN inhibitor, POLI inh, POLH inh)
COCCN1C(=O)NC(=O)/C(=C\c2ccc(F)cc2)C1=O	POLB inh inconclusive
O=C(c1ccc(CS(=O)(=O)c2ccccc2)o1)N1CCC2(CC1)OCCO2	POLB inh inconclusive, POLI inh inconclusive, POLH inh 89.1µM
CC[C@@]1(O)CC(O)c2c(cc3c(c2O)C(=O)c2c(O)ccc(O)c2C3=O)C1C(=O)OC (stereo not given in full)	POLK inh 25µM (no result: POLB inh, FEN1 inhibitor, WRN inhibitor, POLI inh, POLH inh)
Cn1cccc1/C=C1\C(=O)NC(=O)N(CCC2=CCCCC2)C1=O	POLI inh inconclusive
Cc1cc(/C=C2\C(=O)NC(=O)N(c3ccc(Br)cc3)C2=O)c(C)n1C	POLI inh inconclusive
O=C(O)CCn1cc(C=C2C(=O)NC(=O)NC2=O)c(-c2ccc(Br)cc2)n1	WRN inhibitor inconclusive, POLI inh inconclusive
COc1ccc2c(c1OC)C(=O)OC2c1c(O)n(C2CCCCC2)c(=O)[nH]c1=O (stereo not given)	POLI inh 25µM

Source: PubChem BioAssay (National Center for Advancing Translational Sciences (NCATS))
